# Source: PubChem BioAssay AID2685 (National Center for Advancing Translational Sciences (NCATS), 2010)
# The campaign covered roughly 320,000 compounds. About 2,100 (0.66%) were called active. Another 53% or so got no clear call; they are omitted. Calls follow the shape of the dose curve; as a rule, active = well fitted inhibition curve with a large enough effect in the signal ratio, with a control signal flat (not every such curve was filed as active); inconclusive = small, poorly fitted or top-dose-only effect, or effect the other way, or a change in a side signal; inactive = flat fitted curve, though single readings scatter; the % refers to the signal ratio. The list comes from a sample in which actives are over-represented; it also holds similar structures and randomly drawn compounds.
# Experiment: qHTS Assay for Lipid Storage Modulators in Drosophila S3 Cells;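 as to cell number change: cells counted by Cell Tracker Red CMTPX staining in the red channel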; as to lipid storage change, negative = inhibition: % is scaled to controls: 0 for no effect and ±100 for the full control effect
# Settings: BODIPY lipid droplet fluorescence, 18-24 h, cells fed with added oleic acid; cell number change: measured here: cell count max response; series mostly up to 46.1 µM; lipid storage change, negative = inhibition: at the top concentration
# Outline: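 Drosophila S3 cells loaded with oleic acid (400 uM, as added) and compounds at several concentrations; lipid droplets imaged by 488-nm laser-scanning cytometry, 500–530 nm intensity and object ratio to cell channel. Percent activity normalized to 20 uM Triacsin C.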
# Potency is read from the fitted curve at half-maximal effect.
Compound,"lipid storage change, negative = inhibition",cell number change [%],outcome,Potency
Cc1cccc(NC(=O)CS(=O)(=O)c2cn(C)c3ccccc23)c1C,,,inactive,
COc1ccc(C2CCCN2C(=O)Nc2ccc(Cl)cc2)cc1OC (stereo not given),-5.01% (inactive),-6.06,,
COCCn1c(Cc2ccccc2)nnc1SCC(=O)N1CCCC1=O,10.9% (inactive),2.89,,
CCc1ccc(CNC(=O)C2CCN(S(=O)(=O)N3CCC4(CC3)OCCO4)CC2)cc1,2.59% (inactive),0.101,,
CCCCN(c1ccccc1)c1ncnc2nc[nH]c12,-13.1% (inactive),0.284,,
c1ccc(C[C@H]2CNCCN2CCc2cccc3ccccc23)cc1,2.45% (inactive),-0.264,,
O=C(Cn1cnc2ccccc2c1=O)NCCC(=O)Nc1ccc(F)cc1,-9.21% (inactive),20.1,,
COC(=O)CNc1nc(C2CC2)nc2c1nnn2Cc1ccccc1Cl,,-11.7,inactive,
Cc1ccc(NC(=S)NC(CO)C(O)c2ccc([N+](=O)[O-])cc2)cc1 (stereo not given),-5% (inactive),-1.73,,
COc1ccc(-c2cc3nc(C)c(CCC(=O)N4CCN(c5ccccn5)CC4)c(C)n3n2)c(OC)c1,-2.84% (inactive),-15.1,,
CC1CCCCN1C(=O)CSc1nnc2c(n1)[nH]c1ccccc12 (stereo not given),,8.97,,580 nM (active)
Cc1cc(C)nc(N2CCC(C(=O)O)CC2)n1,1.1% (inactive),,,
COc1ccc(CN2CC(=O)N(c3ccc(C)cc3C)C2=S)cc1OC,,8.06,inactive,
Cc1nn(Cc2ccc(Cl)cc2)c(C)c1NC(=O)C1CC=CCC1C(=O)O (stereo not given),-8.85% (inactive),2.56,,
COc1ccc(CCNC(=O)CSc2ccc(-c3ccccc3)nn2)cc1,-1.45% (inactive),2.87,,
O=C(CSc1nnc2c(n1)[nH]c1ccc(F)cc12)NC1CC1,,-6.52,,20600 nM (active)
O=C(NCCc1ccccc1)C1CCCN1C(=O)Nc1ccc(F)cc1 (stereo not given),7.13% (inactive),-10,,
O=c1nc(-c2ccccc2)cc(C(F)(F)F)[nH]1,-9.25% (inactive),-9.42,,
CCCN1CCC(N2CCCC(C(=O)O)C2)CC1 (stereo not given),4% (inactive),9.47,,
CCOc1ccc(S(=O)(=O)N2CCC(C(=O)N3CCN(c4ccccc4)CC3)CC2)cc1,,-5.41,inactive,
Cc1ccc(S(=O)(=O)N2CCC(C(=O)Nc3nnc(C4CCCC4)s3)CC2)cc1,5.91% (inactive),5.99,,
CCOC(=O)N1CCN(C(=O)/C=C/c2c(C)nn(-c3ccc(F)cc3)c2Cl)CC1,-7.33% (inactive),-7.81,,
O=C(Cn1nnc(-c2cccs2)n1)NCc1ccco1,6.95% (inactive),14.3,,
COc1ccc(N2C(=O)Cc3ccccc3C2=O)cc1,7.06% (inactive),10.9,,
CC(C)c1ccc2[nH]c3nc(SCC(=O)NC4CC4)nnc3c2c1,,8.7,,651 nM (active)
CCNC(=S)NNC(=O)c1ccc(=O)n(Cc2ccccc2)c1,12.6% (inactive),8.31,,
